Assay results as given in PubChem BioAssay (NCATS).
Several values for one entry are separate records, joined by “and”; a condition that tells them apart may be missing. Equal values may be shown once. Inconclusive results are not listed. Values without a mark were called inactive. Activity calls are given as the source filed them. Calls follow the shape of the dose curve; as a rule, active = well fitted inhibition curve with a large enough effect; inconclusive = small, poorly fitted or top-dose-only effect; inactive = flat fitted curve, though single readings scatter. Where a SMILES comes first, the peptide text is derived from it. Bridges are numbered along the chain shown (N, C = ends). [ ]: non-standard residue; d: D form. Orn = NCCC[C@H](N)C(=O)O; Mpa = O=C(O)CCS

The compounds below were run on KB-3-1 (assay: Cytotoxic Profiling of Annotated Libraries Using Quantitative High-Throughput Screening (AID 1296008; also: nearly all actives have a fitted effect of over 60% in size)). Details: Five cell lines viability, CellTiter-Glo ATP luminescence, 48-72 h; max response: active compounds read low.
Procedure, shortened: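 Cells exposed to compounds for 48 or 72 hr at 37 degrees Celsius. Viability read as ATP-coupled luminescence with CellTiter-Glo after 10 min at room temperature.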
% is scaled to controls: 0 for no effect and ±100 for the full control effect; potency is read from the fitted curve at half-maximal effect.

Question: Which max response does the source give for `CCC(c1ccccc1)c1noc(CCN(CC)CC)n1` (configuration not stated) here?
Answer: -6.24%

Question: How did the max response turn out when `CCOC(=O)Nc1ccc2c(c1)N(C(=O)CN(C)C)c1ccccc1CC2` was run?
Answer: -13.4%

Question: `O.O=C([O-])CC([S-])C(=O)[O-].[Au+].[Na+].[Na+]` (configuration not stated) was tested. Which max response did it give?
Answer: -7.82%

Question: `O=C(CCCN1CCC(n2c(=S)[nH]c3ccccc32)CC1)c1ccc(F)cc1` was tested. Which max response did it give?
Answer: 8.28%

Question: `Cc1c(O)cc2c(c1C)O[C@](C)(CCC[C@H](C)CCC[C@H](C)CCCC(C)C)CC2` was tested. Which max response did it give?
Answer: -6.57%

Question: For `COc1cc([C@@H]2c3cc4c(cc3C(O[C@@H]3O[C@@H]5COC(c6cccs6)O[C@H]5[C@H](O)[C@H]3O)C3COC(=O)[C@@H]32)OCO4)cc(OC)c1O` (some centres not stated), which Potency is on record?
Answer: 3.66 µM (active)

Question: With `Cc1[nH]cnc1C[C@H]1CCc2c(C)c3ccccc3n2C1=O` as the compound, how does the max response read?
Answer: -19%

Question: With `CC(=O)OCC(=O)[C@@]1(O)[C@H](C)C[C@H]2[C@@H]3C[C@H](F)C4=CC(=O)C=C[C@]4(C)[C@H]3[C@@H](O)C[C@@]21C` as the compound, how does the max response read?
Answer: 23.1%

Question: `CCCCCCCC(=O)CC[C@@H]1[C@@H](C/C=C\CCCC(=O)OC(C)C)[C@@H](O)C[C@H]1O` was tested. Which max response did it give?
Answer: 7.18%

Question: `COc1ccc(C2NC(=S)N3C(c4ccc(OC)c(OC)c4)NC(=S)N23)cc1OC` (configuration not stated) was tested. Which max response did it give?
Answer: -2.1%

Question: `COc1ccc(C(=O)Nc2ccccc2CCC2CCCCN2C)cc1` (configuration not stated) was tested. Which max response did it give?
Answer: -11.1%

Question: `CCCC(=O)O[C@]1(C(=O)COC(=O)CC)[C@@H](C)C[C@H]2[C@@H]3CCC4=CC(=O)C=C[C@]4(C)[C@@]3(F)[C@@H](O)C[C@@]21C` was tested. Which max response did it give?
Answer: -7.8%

Question: `C=C1CC[C@@H]2[C@](C)(CO)[C@H](O)CC[C@@]2(C)[C@@H]1CC(=O)C1=CCOC1=O` was tested. Which max response did it give?
Answer: -15.5%

Question: With `O=C(c1ccccc1)c1c(O)cc(O)cc1O[C@@H]1O[C@H](CO)[C@@H](O)[C@H](O)[C@H]1O` as the compound, how does the max response read?
Answer: 2.63%

Question: With `CCOc1ccc(C[C@H]2NC(=O)CCSSC[C@@H](C(=O)N3CCC[C@H]3C(=O)N[C@@H](CCCN)C(=O)NCC(N)=O)NC(=O)[C@H](CC(N)=O)NC(=O)[C@H]([C@@H](C)O)NC(=O)[C@H]([C@@H](C)CC)NC2=O)cc1` ([Mpa][dY](Et)ITNCP[Orn]G-NH2; disulfide 1-6) as the compound, how does the max response read?
Answer: -2.06%

Question: For `CN(C)CCOc1ccccc1Cc1ccccc1` (tested in a mixture with another compound), which max response is on record?
Answer: 0.128%

Question: With `CNC[C@@H]1CC[C@@H](N)[C@@H](O[C@H]2[C@H](O)[C@@H](O[C@H]3OC[C@](C)(O)[C@H](NC)[C@H]3O)[C@H](N)C[C@@H]2N)O1` as the compound, how does the max response read?
Answer: -26.6%

Question: With `CCOC(=O)COc1ccc2c(C)c(CCN(CC)CC)c(=O)oc2c1` as the compound, how does the max response read?
Answer: -7.36%

Question: For `CC1(C)CN(C(=O)c2ccc(-c3cccc4nc(NC(=O)C5CC5)nn34)cc2)C1`, which outcome is on record?
Answer: inactive

Question: `NCCC(=O)[N-][C@@H](Cc1cnc[nH]1)C(=O)O.[Zn]` was tested. Which max response did it give?
Answer: -13.6%

Question: `CC(=O)O[C@H]1CC(C)(C)CC2[C@]13CO[C@@]21CCC2[C@@]4(C)CC[C@H](O[C@@H]5OC[C@H](O[C@@H]6O[C@H](CO)[C@@H](O)[C@H](O)[C@H]6O[C@@H]6OC[C@@H](O)[C@H](O)[C@H]6O)[C@H](O)[C@H]5O[C@@H]5O[C@H](CO)[C@@H](O)[C@H](O)[C@H]5O)[C@@](C)(CO)C4CC[C@@]2(C)[C@]1(C)C[C@H]3O` (some centres not stated) was tested. Which max response did it give?
Answer: 4.15%

Question: Which max response does the source give for `O=C(O)[C@@H](O)[C@H](O)[C@H](O)[C@@H](O)C(=O)O` (tested in a mixture with another compound) here?
Answer: -0.35%

Question: `CCN1CCCC1CNC(=O)c1cc(S(=O)(=O)CC)ccc1OC` (configuration not stated) was tested. Which max response did it give?
Answer: -13.4% and -13.1%

Question: How did the max response turn out when `CCCCCC(O)/C=C/C=O` (configuration not stated) was run?
Answer: -19%

Question: For `NCCCC[C@H](NC(=O)[C@@H]1CCCN1C(=O)[C@@H]1CSSC[C@H](N)C(=O)N[C@@H](Cc2ccc(O)cc2)C(=O)N[C@@H](Cc2ccccc2)C(=O)N[C@@H](CCC(N)=O)C(=O)N[C@@H](CC(N)=O)C(=O)N1)C(=O)NCC(N)=O`, which max response is on record?
Answer: 0.366% and -14.6%

Question: With `O=C(Nc1cccc(C(F)(F)F)c1)Nc1ccc(Br)cc1-c1nn[nH]n1` as the compound, how does the max response read?
Answer: 7.51%

Question: With `O=C(O)c1cc2ccccc2c(Cc2c(O)c(C(=O)O)cc3ccccc23)c1O` as the compound, how does the max response read?
Answer: -8.98%
